From paper PMC7819943, “Rice protein-binding microarrays: a tool to detect cis-acting elements near promoter regions in rice” come the findings set out here.

Whole data set: some 39,000 sequences, median “fluorescence intensity (a.u.)” near 4,300, cut for the highest 2% near 39,000. The entries come from a sample that favours the highest values as a whole.

This assay deals with T1, OsSMF1 (Oryza sativa, UniProt Q6ZLB0 1-436).
T1 sequence: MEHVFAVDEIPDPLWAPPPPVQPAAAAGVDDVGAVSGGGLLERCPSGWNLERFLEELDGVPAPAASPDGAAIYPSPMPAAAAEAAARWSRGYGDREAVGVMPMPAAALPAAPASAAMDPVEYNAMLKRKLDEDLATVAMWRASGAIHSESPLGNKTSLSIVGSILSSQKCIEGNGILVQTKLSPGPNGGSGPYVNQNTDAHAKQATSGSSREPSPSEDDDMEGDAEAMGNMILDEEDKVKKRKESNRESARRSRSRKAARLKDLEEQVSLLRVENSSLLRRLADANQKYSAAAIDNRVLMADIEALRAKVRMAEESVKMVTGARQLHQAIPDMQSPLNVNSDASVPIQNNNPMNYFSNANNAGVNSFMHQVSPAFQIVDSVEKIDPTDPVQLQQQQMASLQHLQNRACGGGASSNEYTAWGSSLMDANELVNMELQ
In words: protein-binding microarray (RPBM); PBS, 2% BSA, 51.3 ng/ul salmon testes DNA, 50 uM zinc acetate, 200 nM TF, 25 C, 1 h; high values mean tight binding. The conditions noted are these: protein: recombinant; tags: N-terminal polyhistidine and DsRed monomer fusion (pET32a); chain copies: 2; label: CyDye5-dUTP incorporated in the synthesized complementary strand; 3' TTTTT single-stranded linker to array surface; dsDNA, one strand shown. Summed up:
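Binding signal is defined as the fluorescence intensity of each feature in arbitrary units, read on an Axon 4000B scanner. Transcription factors with N-terminal polyhistidine and DsRed fusions came from E. coli BL21-CodonPlus and were purified on Ni–NTA. They were incubated at 200 nM for 1 h at 25 °C on a custom Agilent array that had been made double-stranded with Cy5-dUTP, with 50 µM zinc acetate present, and the array was washed.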
As for “ACTAGTTTACAACCACACCAACATGTAGGCATGAACATGGCGGAGTCACCTAGTGCAG”, the binding signal was 22900 fluorescence intensity (a.u.).

“AGGGCTATCTGCTATCTCATCTTGTATGACAAAGATTGATCGGAGTCACCTAGTGCAG”: the binding signal was 65500 fluorescence intensity (a.u.).

Turning to “ACACATGCTTCAAGTGGCTAAGAGGGCATCCTCCCTTTTACGGAGTCACCTAGTGCAG”, the binding signal was 16000 fluorescence intensity (a.u.).

Take “CCACAAACATGCAAGACCAAATTCAACTTCTACAAGTTGTCGGAGTCACCTAGTGCAG”: the binding signal is 13900 fluorescence intensity (a.u.).

With “GAAATTTTCAGGGTGTTACATAGATCAACTGAATTCCTTACGGAGTCACCTAGTGCAG”, the binding signal was 3550 fluorescence intensity (a.u.).

As to “CCCACGGCGCAACGATGACGATGACGATGCCCTTCCGGCGCGGAGTCACCTAGTGCAG”, the binding signal was 46900 fluorescence intensity (a.u.).

As for “GAACGGTAGAATGATTATTGCTCCTTCAGTTTTCGAGTAACGGAGTCACCTAGTGCAG”, the binding signal is 3320 fluorescence intensity (a.u.).

“ACCCAACGGTGATGATGTCAGCTGACGTGGCGCCCCGGAGCGGAGTCACCTAGTGCAG”: the binding signal was 40500 fluorescence intensity (a.u.).

With “AGGAAGGAAGGAAGCAAAATGCTGACGTGTACATAAACCGCGGAGTCACCTAGTGCAG”, the binding signal is 16000 fluorescence intensity (a.u.).

As for “ACTCCCTCGACGGTTTTGGAGGGCGATTTTGCTGACGTGGCGGAGTCACCTAGTGCAG”, the binding signal is 47600 fluorescence intensity (a.u.).

Regarding “ATGGTGGAGAAGGTGACGATGACACGAGGTGATCTGGATCCGGAGTCACCTAGTGCAG”, the binding signal is 3680 fluorescence intensity (a.u.).

Regarding “CAGTTACGCGCCGTGCCTACCCGTGTATCACCGCGATGAGCGGAGTCACCTAGTGCAG”, the binding signal is 3270 fluorescence intensity (a.u.).

For “TTTACATGTGTAGATCTAATGATGTGTTAATGCTAGTATACGGAGTCACCTAGTGCAG”, the binding signal was 4500 fluorescence intensity (a.u.).

Take “CAGCAGCAACGAAATCAGAACGAGGCGCAGGAAGAAGAAACGGAGTCACCTAGTGCAG”: the binding signal is 28000 fluorescence intensity (a.u.).

“GACCCTGCCGCCCTCCATTTGGGCGGCAAGCTGACGTGGCCGGAGTCACCTAGTGCAG”: the binding signal is 32700 fluorescence intensity (a.u.).

“AAGGAAGTCGTTTTGGACAGCGACACAGTCTCTAAAACACCGGAGTCACCTAGTGCAG”: the binding signal was 58900 fluorescence intensity (a.u.).

For the sequence “TCACTGCGTGCATGTATGTACGTGGATTGTCCAATTACAACGGAGTCACCTAGTGCAG”, the binding signal is 3300 fluorescence intensity (a.u.).

On to “TCCAAAATATTAGCATGGCACAGATTGGCACTACCCTTGTCGGAGTCACCTAGTGCAG”, for which the binding signal is 3280 fluorescence intensity (a.u.).

With “AAAACTTGCAACTGCAATTCATGTCAATTTGCCACATCACCGGAGTCACCTAGTGCAG”, the binding signal was 13200 fluorescence intensity (a.u.).

Consider “CAACTTTGGAAGAACTAAACACAGCATATGACAGTGCAGTCGGAGTCACCTAGTGCAG”, for which the binding signal is 4130 fluorescence intensity (a.u.).

Turning to “ACATCATGCCACATGCTTCCAAGAAGGATCCCATAGATGTCGGAGTCACCTAGTGCAG”, the binding signal was 4220 fluorescence intensity (a.u.).

With “GAGAATGATGTATGCACGCAGATGACATGGTATGATGAACCGGAGTCACCTAGTGCAG”, the binding signal was 4370 fluorescence intensity (a.u.).

In the case of “GCCACCGCCGCGGGCGCGGCCCCGGCCCCGGCCCCGGCCGCGGAGTCACCTAGTGCAG”, the binding signal was 3390 fluorescence intensity (a.u.).

Consider “ACAAGGCAACTACTCCTAGCTAGTAAGCATCAATGCATGGCGGAGTCACCTAGTGCAG”, for which the binding signal is 4520 fluorescence intensity (a.u.).

For “ACGAAACCGCACAAAAGCCGGTGAATTTTCCCGTAATTTGCGGAGTCACCTAGTGCAG”, the binding signal was 8780 fluorescence intensity (a.u.).

On to “AAAGGGCAGGCACATCGCTTTCGGGCCCTGTCACGTACCCCGGAGTCACCTAGTGCAG”, for which the binding signal was 3920 fluorescence intensity (a.u.).

“GCAATCTCATGATTCATGCAGCTTTGTAGCAATGTGTGCTCGGAGTCACCTAGTGCAG”: the binding signal is 3140 fluorescence intensity (a.u.).

As for “TACTTTAAATGTGTGTCCGTATATCCGATGTGACACGCCACGGAGTCACCTAGTGCAG”, the binding signal is 3870 fluorescence intensity (a.u.).

Regarding “ACGCGCGGGCGTGGCTGACGTGGCCCGGAGAAGGCGGAGGCGGAGTCACCTAGTGCAG”, the binding signal was 5770 fluorescence intensity (a.u.).

Turning to “CGCCGCGAAGGCGCGAAGCCCCGTCACCGCGCGCGCGCGCCGGAGTCACCTAGTGCAG”, the binding signal was 5540 fluorescence intensity (a.u.).

With “AACCGGGACTAAAGATCGTACCTTTAGTTACGATCTTTAGCGGAGTCACCTAGTGCAG”, the binding signal is 28500 fluorescence intensity (a.u.).

Regarding “GGCAGCTTGGTGCGGGAGAGAGGCGGCGGCGAAGGGGAGACGGAGTCACCTAGTGCAG”, the binding signal was 41900 fluorescence intensity (a.u.).

Regarding “TCGAGCCCCTCTCCCTCCGCGAGCCGTGTGCAGCGGGCGACGGAGTCACCTAGTGCAG”, the binding signal is 3430 fluorescence intensity (a.u.).

As to “ACCGCCGGTCCACTCACCCCTAACCCTAGCCGCTGCCGCCCGGAGTCACCTAGTGCAG”, the binding signal was 4020 fluorescence intensity (a.u.).

Take “TTTGCATACGTGCATGCTTGATGACGTCATGCTGACGTGGCGGAGTCACCTAGTGCAG”: the binding signal is 63100 fluorescence intensity (a.u.).

Take “GCCGTGAACCAAAGCTCTTGCCGTGCTGTGCCGTGCCGGTCGGAGTCACCTAGTGCAG”: the binding signal was 3220 fluorescence intensity (a.u.).

Turning to “CCGGATCTTCAGCAGAGTCGTGTCACCTGTTTTGATCGTTCGGAGTCACCTAGTGCAG”, the binding signal was 3890 fluorescence intensity (a.u.).

Regarding “CCGGATCGAATTGCCACGTAAGCGTCACGTCACTGCCACACGGAGTCACCTAGTGCAG”, the binding signal was 17100 fluorescence intensity (a.u.).

“CGTAACGCGATCGAGAACCGACTCAGCCGAGACTCATCGTCGGAGTCACCTAGTGCAG”: the binding signal is 3710 fluorescence intensity (a.u.).

As for “CGCTACCGTGGCATGCCACGTCACCGGATGGAGCGGGTCGCGGAGTCACCTAGTGCAG”, the binding signal is 20100 fluorescence intensity (a.u.).

Take “AACAAGTGTGTTGGTGGTGGTGGAAGTTGTTACAGAATTGCGGAGTCACCTAGTGCAG”: the binding signal was 3470 fluorescence intensity (a.u.).

For the sequence “CAGGAATTGAACTATTAAGATCCATTATGTTGCTCTAAAACGGAGTCACCTAGTGCAG”, the binding signal was 3310 fluorescence intensity (a.u.).
